Activity calls are given as the source filed them. Unless noted, no rule for the calls is given here.

Assay [1] is described as follows: HepG2 liver cancer cell viability effects, profiling panel, resazurin fluorescence, 24 h, PK04 Diversity Set (AID 1172). Also: test concentration not given here. The conditions noted are these: higher = more signal. In general terms: Alamar Blue is a resazurin reagent that responds to reducing activity.
A short description of assay [2]: basal S. cerevisiae growth modulation, no modifier, primary screen, OD600, strain BY4716, 24 h, basal condition (AID 1173). To be noted: OD600, 24 h, higher = more signal, called active from +8 up or from −8 down.
Assay [3] can be described thus: MM1S myeloma cell viability, profiling panel, resazurin fluorescence, basal, 24 h, PK04 Diversity Set (AID 1174).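 Also: MM1S multiple myeloma cell line; test concentration not given here.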 To be noted: higher = more signal, called active from +8 up or from −8 down.
Assay [4] deals with Dihydroorotate dehydrogenase (quinone), mitochondrial (Plasmodium falciparum (isolate 3D7)) (UniProt Q08210). The experiment in a line: PfDHODH enzyme inhibitors, primary screen, biochemical, C-terminal His tag, absorbance 600 nm (AID 1175).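 Also: recombinant parasite enzyme with a five histidine tag at its C terminus; test concentration not given here.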 The conditions noted are these: DCIP absorbance 600 nm, higher = more signal, called active from +8 up or from −8 down.
Assay [5] can be described thus: P. aeruginosa biofilm formation inhibitors, primary screen, strain PAO1, LB-PBS medium, absorbance 600 nm (AID 1176). Also: test concentration not given here. The conditions noted are these: P. aeruginosa PAO1 growth/biofilm, A600, 12 h; higher = more signal.
A short description of assay [6]: S. cerevisiae RM11-1a growth modifiers, primary screen, strain RM11-1a, OD600, basal, 24 h (AID 1177).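 Also: cultures grown under basal conditions with no added stressor; test concentration not given here.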 The conditions noted are these: OD600, 24 h, higher = more signal, called active from +8 up or from −8 down.
A short description of assay [7]: E. coli acrAB mutant growth effects, primary screen, E. coli filamentation inducers, strain DRC39, OD650, 24 h (AID 1178).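 Also: growth measured as culture turbidity by optical density at 650 nm; test concentration not given here.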 The conditions noted are these: higher = more signal, called active from +8 up or from −8 down.
A short description of assay [8]: E. coli acrAB mutant growth effects, primary screen, E. coli filamentation inducers, strain DRC39, OD650, 48 h (AID 1179).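 Also: screen aims at cell division blockers that make cells filament.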 To be noted: E. coli DRC39 delta-acrAB growth, higher = more signal, called active from +8 up or from −8 down.
A short description of assay [9]: RPMI8226 myeloma cell viability, profiling panel, resazurin fluorescence, basal, 24 h, PK04 Diversity Set (AID 1180).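 Also: RPMI8826 multiple myeloma cell line at 5000 cells per well; test concentration not given here.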 The conditions noted are these: higher = more signal.
The target of assay [10] is E3 ubiquitin-protein ligase XIAP (Homo sapiens) (UniProt P98170). The experiment in a line: XIAP binders, primary screen, biophysical, small-molecule microarray, fluorescence 635 nm (AID 1181).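 Also: score merges 667 nm emission and signal to noise over triplicate slides.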 The conditions noted are these: small-molecule microarray binding, higher = more signal.
E3 ubiquitin-protein ligase XIAP (Homo sapiens), sequence (P98170 whole entry, looked up): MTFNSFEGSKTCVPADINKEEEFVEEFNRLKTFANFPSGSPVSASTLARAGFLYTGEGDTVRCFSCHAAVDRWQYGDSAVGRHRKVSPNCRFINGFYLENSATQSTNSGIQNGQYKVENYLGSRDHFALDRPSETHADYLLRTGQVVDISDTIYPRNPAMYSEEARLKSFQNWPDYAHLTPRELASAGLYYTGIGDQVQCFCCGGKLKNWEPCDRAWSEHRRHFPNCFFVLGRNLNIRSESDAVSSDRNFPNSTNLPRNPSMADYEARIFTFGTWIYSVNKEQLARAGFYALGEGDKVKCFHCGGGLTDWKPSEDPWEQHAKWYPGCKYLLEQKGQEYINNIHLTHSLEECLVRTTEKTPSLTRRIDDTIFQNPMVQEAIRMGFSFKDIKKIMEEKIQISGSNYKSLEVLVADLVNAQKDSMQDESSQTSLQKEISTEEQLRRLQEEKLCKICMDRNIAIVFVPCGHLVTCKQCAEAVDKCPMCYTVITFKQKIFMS

Dihydroorotate dehydrogenase (quinone), mitochondrial (Plasmodium falciparum (isolate 3D7)), sequence (Q08210 whole entry, looked up): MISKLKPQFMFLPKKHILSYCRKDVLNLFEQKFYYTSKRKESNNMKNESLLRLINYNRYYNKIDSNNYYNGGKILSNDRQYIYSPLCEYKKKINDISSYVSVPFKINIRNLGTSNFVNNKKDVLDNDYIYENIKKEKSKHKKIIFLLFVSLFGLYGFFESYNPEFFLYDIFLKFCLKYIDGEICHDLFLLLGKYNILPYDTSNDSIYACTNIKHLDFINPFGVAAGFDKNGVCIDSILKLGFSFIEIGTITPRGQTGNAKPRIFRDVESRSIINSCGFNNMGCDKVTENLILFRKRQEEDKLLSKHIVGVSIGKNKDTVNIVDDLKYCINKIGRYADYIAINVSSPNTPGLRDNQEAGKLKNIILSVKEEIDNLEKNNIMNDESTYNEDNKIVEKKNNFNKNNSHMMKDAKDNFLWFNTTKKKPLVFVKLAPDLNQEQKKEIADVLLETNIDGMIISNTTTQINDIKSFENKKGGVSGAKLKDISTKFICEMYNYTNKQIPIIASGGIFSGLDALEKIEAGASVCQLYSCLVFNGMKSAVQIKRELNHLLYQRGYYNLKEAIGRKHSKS

As for `CCCCC(=C=CC[C@@H](O)c1ccc(OCCO)cc1)CCO`, the z-score in [1] was 1.02; in [2] it was -4.12 (inactive); in assay [3], 1.54 (inactive); in assay [5], -0.0585 (inactive); in [6] it was 0.271 (inactive); in assay [7], 1.34 (inactive). Moreover, the z-score is 0.672 (inactive) in assay [8] and 1.3 in assay [9]. Further, the results for the composite z-score in assay [4] and in assay [10] were -2.3 (inactive) and 0.794, respectively.

As to `O=C1C2C=CC(C(O)c3ccccn3)N(Nc3ccc([N+](=O)[O-])cc3)C2C(=O)N1c1ccccc1` (stereo not given), the z-score in assay [1] is -0.534; in [2] it was 0.512 (inactive); in assay [3], -0.494 (inactive); in assay [5], 1.17 (inactive); in assay [6] it was -0.841 (inactive); in [7] it was -0.63 (inactive). Besides, the z-score was -0.462 (inactive) in assay [8] and -1.03 in assay [9]. The composite z-score in assay [4] is 0.128 (inactive); in assay [10], 0.359.

Take `CCCCC(=C=CC[C@@H](O)c1ccccc1OCCO)C[C@@H](O)c1ccccn1`: the z-score was 0.687 in assay [1]; -1.72 (inactive) in assay [2]; 0.538 (inactive) in [3]; 0.354 (inactive) in assay [5]; -0.506 (inactive) in [6]; 1.04 (inactive) in assay [7]. Besides, the z-score is 0.52 (inactive) in [8] and 0.805 in [9]. Also, the composite z-score in [4] is -7.64 (inactive); in assay [10], -0.287.

Consider `CCOC(=O)C1=CC[C@@H](c2ccccc2)N(S(=O)(=O)c2ccc(C)cc2)[C@@H]1C#N`, for which the z-score in assay [1] was 0.794; in [2], -1.95 (inactive); in assay [3] it was -1.43 (inactive); in [5], -0.088 (inactive); in assay [6] it was 0.455 (inactive); in assay [7], -0.337 (inactive). Further, the figures for the z-score in assay [8] and in assay [9] were 0.831 (inactive) and -1.57, respectively. In addition, the composite z-score in assay [4] was -1.21 (inactive); in assay [10] it was -0.207.

Take `C=CCOC(=O)[C@H]1[C@@H]2C(=O)O[C@@H](c3ccccc3)[C@@H](c3ccccc3)N2[C@@H](c2ccc(OCCOC(=O)[C@@H]3C[C@@H]4C(=O)N[C@@H](Cc5ccccc5)C(=O)N4[C@@H]3c3ccc(O)cc3)cc2)[C@]12C(=O)Nc1ccc(I)cc12`: the z-score was -0.654 in assay [1]; 2.3 (inactive) in assay [2]; -1.06 (inactive) in assay [3]; 2.75 (inactive) in assay [5]; 2.92 (inactive) in [6]; -0.588 (inactive) in assay [7]. Moreover, the z-score in assay [8] was -0.508 (inactive); in assay [9], -0.721. For the same compound, the composite z-score was 0.684 (inactive) in assay [4] and 0.349 in [10].

Regarding `C=C(COC)C(=O)CC[C@H](OC(C)=O)c1ccccc1OCCO`, the z-score was -0.812 in [1]; -0.86 (inactive) in assay [2]; -2.03 (inactive) in assay [3]; -0.435 (inactive) in assay [5]; -0.0727 (inactive) in [6]; 0.732 (inactive) in assay [7]. Besides, the z-score was 0.373 (inactive) in [8] and -2.37 in assay [9]. For the same compound, the composite z-score in assay [4] was -1.56 (inactive); in assay [10], 0.0153.

With `CN1C(=O)C2C=CC(C(O)c3ccc([N+](=O)[O-])cc3)N(Nc3ccccc3)C2C1=O` (stereo not given), the z-score was -1.83 in [1]; -1.21 (inactive) in [2]; -1.03 (inactive) in assay [3]; 1.1 (inactive) in [5]; 0.114 (inactive) in [6]; -0.987 (inactive) in assay [7]. The z-score in assay [8] was -1.16 (inactive); in assay [9], -1.44. For the same compound, the values for the composite z-score in [4] and in assay [10] were 0.003 (inactive) and -0.0476, respectively.

As for `CCCC[C@@H](O)C1=C(C)Cn2c(=O)n(-c3ccccc3)c(=O)n2[C@H]1CO`, the z-score in assay [1] was -0.256; in [2] it was -1.82 (inactive); in assay [3], -0.0268 (inactive); in [5], 0.413 (inactive); in [6], -1.88 (inactive); in assay [7], 0.514 (inactive). Also, the z-score in assay [8] is 0.715 (inactive); in [9], -0.0486. Further, the composite z-score in assay [4] is -1.06 (inactive); in [10], -0.249.

As to `C[C@]12C(=O)N(CCO)[C@@H]3C(=O)N(c4ccc(Cl)cc4)CC=CC31O[C@@H]1/C=C\CCCOC(=O)C12` (stereo not given in full), the z-score in [1] is -0.561; in [2], 0.13 (inactive); in [3] it was -0.562 (inactive); in assay [5], -0.481 (inactive); in assay [6], 0.556 (inactive); in assay [7], -1.18 (inactive). The z-score in assay [8] is -1.25 (inactive); in [9] it was -0.184. The values for the composite z-score in assay [4] and in assay [10] were -0.141 (inactive) and -0.0746, respectively.

As for `C=CCNC(=O)[C@@H]1[C@H]2C(=O)O[C@H](c3ccccc3)[C@H](c3ccccc3)N2[C@H](c2ccc(OCCO)cc2)[C@@]12C(=O)Nc1ccc(C#CC3=CCCCC3)cc12`, the z-score in assay [1] was -0.411; in assay [2], 0.899 (inactive); in assay [3], -2.16 (inactive); in assay [5], 2.29 (inactive); in [6], 2.01 (inactive); in assay [7], -0.972 (inactive). Besides, the z-score was -0.563 (inactive) in [8] and -2.96 in assay [9]. For the same compound, the composite z-score in [4] is 0.106 (inactive); in assay [10] it was -0.178.

Take `C=C(/C=C\CNS(=O)(=O)c1ccc(C)cc1)[C@H](O)[C@H]1CCCN1S(=O)(=O)c1ccccc1[N+](=O)[O-]`: the z-score in assay [1] is -0.527; in [2] it was 0.487 (inactive); in assay [3], -0.943 (inactive); in [5], 1.21 (inactive); in assay [6], 2.53 (inactive); in assay [7], 1.12 (inactive). Besides, the z-score was -0.23 (inactive) in assay [8] and -0.851 in [9]. Further, the composite z-score is 1.57 (inactive) in assay [4] and -0.0448 in assay [10].

In the case of `O=C(O)C1=CC[C@H]2C(=O)N(c3ccccc3)C(=O)[C@@H]12`, the z-score was -0.0581 in assay [1]; 1.53 (inactive) in assay [2]; -0.849 (inactive) in [3]; 0.477 (inactive) in assay [5]; 1.6 (inactive) in assay [6]; -0.897 (inactive) in assay [7]. For the same compound, the z-score in assay [8] was -0.453 (inactive); in [9], -1.24. Besides, the figures for the composite z-score in assay [4] and in [10] were 0.609 (inactive) and 0.997, respectively.

In the case of `COc1ccc(-c2cc3c(c(CCc4ccccc4)n2)[Si](C(C)C)(C(C)C)O[C@H]3c2ccccc2)cn1`, the z-score in [1] was -0.166; in assay [2] it was 0.871 (inactive); in assay [3], 0.694 (inactive); in [5], 0.726 (inactive); in [6] it was 0.868 (inactive); in assay [7], -1.19 (inactive). In addition, the figures for the z-score in assay [8] and in [9] were -0.893 (inactive) and -0.555, respectively. Moreover, the composite z-score in [4] was -0.575 (inactive); in assay [10], -0.12.

The values above are taken from PubChem BioAssay.
